Experimental data published in PubChem BioAssay AID868 (SRMLSC, 2007).
In all, about 190,000 compounds went through this assay and about 3,500 (1.8%) were called active.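 The calls were made as follows: active = inhibition above a set limit, 3 SD over mean compound inhibition (cut at about 8.4% in these data); inactive = the rest.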 For the sample, actives were picked, then their nearest neighbours and some compounds at random.

test: inhibitors of the yeast RAM network, primary screen, dse1pr::URA3 reporter, 5-FOA selection (AID 868);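 also: 0% = DMSO-only wells with no growth and 100% = 10 µM 1-NA-PP1 full growth; inhibition rescues growth on 5-FOA so higher OD means more RAM inhibition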; conditions: S. cerevisiae dse1pr::URA3 reporter, 5-FOA growth OD615, 2 d; at 50 µM; active compounds read high; analog-sensitive cbk1-as2 kinase mutant strain

inhibition, inactive:
O=C(COC(=O)c1ccc(Cl)nc1)NCc1cccs1 1%
COc1ccc(-c2nnc(SCc3cccnc3)o2)cc1 0.36%
Nc1ccc(-c2nnc(-c3ccc(-c4ccccc4)cc3)o2)cc1 6.59%
COc1cccc(-n2c(=S)sc3c(=O)n(-c4ccccc4OC)c(SCC4OCCO4)nc32)c1 7.01%
CCCCOc1ccc(C(=O)NCc2ccco2)cc1 0.66%
CC1CCCN(CC(O)COCc2ccccc2)C1 (configuration not stated) 3.48%
Cc1cccn2c(CN(C)C3CCCc4ccccc43)c(C(=O)N3CCOCC3)nc12 (configuration not stated) 1.88%
COCCCNc1nc2c(-c3cccc(C(F)(F)F)c3)nnn2c2ccccc12 4.26%
Cc1ccc(C(=O)NC(=S)Nc2ccccc2C)cc1 -0.37%
Cc1cc2c(c(=O)n1Cc1ccco1)C(c1ccccc1)C(C#N)=C(N)O2 (configuration not stated) 2.82%
COc1ccc(C(=O)NNS(=O)(=O)c2ccc(C)cc2)cc1 1.12%
O=C(CCC(=O)OCC(F)(F)C(F)F)NCc1ccccc1 -0.39%
CN1CCC(=NNC(=O)CN(c2cccc(Cl)c2)S(C)(=O)=O)CC1 -0.4%
Cc1ccc(C(=O)NCCNS(=O)(=O)c2ccccc2)cc1 0.27%
CCOC(=O)C1=C(C)N=c2s/c(=C\C(=O)OC)c(=O)n2C1c1ccc(OC)cc1 (configuration not stated) 2.7%
COc1cccc(NC(=O)c2ccc3c(SCC(=O)O)c4c(nc3c2)CCCC4)c1 6.04%
CN(C)S(=O)(=O)c1cccc(NC(=O)COC(=O)/C=C/c2cccs2)c1 0.87%
O=C(COc1ccc(NC(=O)c2ccccc2[N+](=O)[O-])cc1)c1ccc(F)cc1 6.75%
COc1ccccc1CNC(=O)CCCn1c(=O)c2ccccc2n(CC(=O)NC2CCCC2)c1=O 1.5%
NC1=NC2(CCCCC2)N(c2ccc(F)cc2F)C(N)=N1 0.5%
COc1cc(-c2nc(-c3ccncc3)no2)cc(OC)c1OC 1.83%
CCOC(=O)CC1C(=O)NCCN1C(=O)COc1ccc(Br)cc1C (configuration not stated) -0.4%
CC1CCN(C(=S)c2cccc([N+](=O)[O-])c2)CC1 -0.74%
O=C(O)/C=C/c1cn(Cc2ccccc2)nc1-c1cccs1 4%
Cc1cc(C)c(C(N)=O)c(Cl)n1 -0.5%
NC(=O)C[n+]1cccc(C(N)=O)c1 1.51%
Cc1ccc(-c2cc(C(=O)N/N=C/C=C/c3ccccc3)n[nH]2)o1 2.69%
CC(NC(=O)CCC(=O)N1CCN(S(=O)(=O)c2ccc(Cl)cc2)CC1)c1ccccc1 (configuration not stated) 2.73%
CCSc1nc(-c2ccc(OC)cc2)cc(-c2ccc(OC)cc2)c1C#N 6.16%
COCC(C)n1c(C)cc(C(=O)COc2ccc(C)nc2[N+](=O)[O-])c1C (configuration not stated) 1.49%
Cc1noc(C)c1COc1ccc2ccc(=O)oc2c1 0.12%
COc1ccc(CC(=O)NC(C)CCc2ccccc2)cc1 (configuration not stated) 0.14%
COc1ccc(-c2nnc(SC(C)C#N)o2)cc1 (configuration not stated) -0.45%
O=c1cnnc(Nc2ccccc2F)[nH]1 0.79%
O=C(Nc1ccccc1)N1CCN(C(=O)Nc2ccccc2)CC1 2.76%
COc1ccccc1NC(=O)CN1CCN(S(=O)(=O)c2ccc(Br)cc2)CC1 0.23%
O=C(O)C1CC=C(Cl)CC1C(=O)NCc1ccccc1 (configuration not stated) 1.08%
O=C(COC(=O)c1cnccn1)Nc1cccc2ccccc12 -0.14%
COC(=O)c1ccc(NC(=S)Nc2cccc(C)n2)cc1 3.21%
COc1ccc2c(CC(=O)Nc3nnc(C4CC4)s3)coc2c1 3.72%
O=C(COC(=O)/C=C/c1cn(-c2ccccc2)nc1-c1cccnc1)Nc1ccc(Cl)cc1Cl 2.97%
Cc1cccc(-n2cnc(C(=O)NNC(=S)Nc3ccccc3)c2)n1 1.6%
CCNC(=O)CC1C(=O)N(c2ccc(F)cc2)C(=O)N1Cc1cccs1 (configuration not stated) 0.28%
COC(=O)c1ccccc1NC(=O)Cn1nc(C(F)(F)F)c2c1CCC2 5.65%
C#CCOCCOCCOCCNc1nc(N2CCN(C(=O)[C@H](C(C)C)n3cc(CCO)nn3)CC2)nc(N2CCN(C(=O)[C@H](C(C)C)n3cc(CCO)nn3)CC2)n1 1.36%
Fc1ccccc1Cn1cnc(NC(=S)NCCc2ccccc2)n1 6.41%
COCCNC(=O)NC(=O)COC(=O)C1(c2ccc(Cl)cc2)CC1 0.14%
COc1ccc(C(CC(=O)O)NC(=O)Cc2ccccc2)cc1 (configuration not stated) 0.54%
CCN1CCN(C(=O)c2ccc(CN(c3ccc(C)c(C)c3)S(C)(=O)=O)cc2)CC1 0.38%
COc1ccc(-c2ccc(CCC(=O)O)n2NC(=O)c2ccc(C(C)(C)C)cc2)cc1 5.38%
CN1CCN(S(=O)(=O)c2cccc(C(=O)N3CCc4ccccc43)c2)CC1 1.24%
COc1cccc(CN2CCNC(=O)C2CC(=O)N(C)CCc2ccccn2)c1 (configuration not stated) 0.39%
Cc1cc(C)c2c(-n3cccc3)c(NC(=O)OCc3ccccc3)sc2n1 5.58%
COc1ccc2[nH]c(C)c(CCN(Cc3cccs3)C(=S)Nc3ccccc3OC)c2c1 2.4%
COc1ccc(NC(=O)C2CCCN(S(=O)(=O)c3cccc4cccnc34)C2)cc1OC (configuration not stated) -0.46%
CCC1C(=O)c2ccccc2N(C)C1=O (configuration not stated) 0.28%
Cc1cccc(Oc2c([N+](=O)[O-])c(=O)n(C)c3ccccc23)c1 2.19%
CC(=O)Nc1ccc(Sc2ccccc2C(=O)N2CCCC2)cn1 1.82%
N#Cc1ccc(-c2ccc(Cl)cc2)nc1Oc1ccc(F)cc1 3.94%
COc1cc(/C=C/C(=O)OCC(=O)Nc2cccc(Oc3ccccc3)c2)ccc1O 7.29%
COc1cccc(NC(=S)NCc2ccccn2)c1 2.63%
Cn1c(=O)c2c(ncn2CC(=O)N/N=C/c2cn[nH]c2-c2ccc(F)cc2)n(C)c1=O 1.49%
Cc1ccc(S(=O)(=O)NC(C(=O)N2CCOCCOCCOCCOCC2)c2ccccc2)cc1 (configuration not stated) 2%
NC(N)=Nc1nc2ccc(Br)cc2c(=O)[nH]1 -0.37%
CCOc1ccc(-n2c(O)c(/C=N/Nc3nc(C)cc(C)n3)c3ccccc3c2=O)cc1 3.13%
Cn1c(-c2ccc(F)cc2)cnc1SCC(=O)NCc1ccco1 1.92%
O=C(/C=C/c1ccccc1Cl)Nc1ccc(S(=O)(=O)Nc2ncccn2)cc1 5.65%
CCN(CC)C(=O)C(=O)Nc1cccc(Br)c1 1.63%
COc1ccc(C(=O)CSc2nc(C)cc(C)n2)cc1[N+](=O)[O-] 4.17%
COc1ccc(/C=C/C(=O)c2cc(Br)ccc(=O)c2O)cc1 1.75%
Cc1ccc(CN2CCN(Cc3ccc4ncccc4c3)CC2CCO)cc1 (configuration not stated) 0.13%
S=c1[nH]nc(CSCc2ccc(Cl)cc2Cl)n1-c1ccccc1 4.95%
O=c1c2ccccc2c(-c2ccccc2)nn1Cc1ccccc1 6.51%
N#CC(=C1SC=CS1)c1nc(-c2ccccc2)cs1 3.35%
COc1ccc2c(c1)CCc1c(C(=O)Nc3c(C)n(C)n(-c4ccccc4)c3=O)noc1-2 3.23%
N#Cc1nc(Cc2ccccc2)oc1NCCc1ccccc1 2.28%
O=C(NCc1cccs1)C(=O)NCC1OCCCN1S(=O)(=O)c1ccc(F)cc1 (configuration not stated) 3.25%

inhibition, active:
COc1ccc(/C=C2/SC(=O)N(CCCCCC(=O)Nc3ccccc3C(=O)O)C2=S)cc1 9.16%
O=C(NNC(=O)c1cc2c(s1)CCCC2)c1ccccc1 9.1%
COc1ccc(-c2nn(-c3ccccc3)cc2/C=C\C(=O)Nc2ccc(C(=O)O)cc2)cc1 9.89%
O=C(Nc1ccn(Cc2ccccc2F)n1)c1ccc(COc2ccc(Cl)cc2Cl)o1 9.18%
COC(=O)c1cc2occc2n1Cc1nc(-c2ccccc2C)oc1C 10.4%
COc1ccccc1-n1c(=S)[nH]c2c(sc(=S)n2-c2ccc(C)cc2C)c1=O 9.12%
CCCSc1nc2c(c(=O)n(C)c(=O)n2C)n1Cc1ccc(C)cc1 8.43%
COc1c(Br)cc2c(C)c(C(=O)N3CCOCC3)oc2c1Br 13.5%
Cn1c2ccccc2c(=O)c2c(O)cccc21 11.3%
COc1ccc(S(=O)(=O)N(C)CC(=O)Nc2ccc3c(c2)OCCO3)cc1OC 9.23%
CCOc1cc(NC(=O)c2ccccn2)c(OCC)cc1NC(=O)c1ccc(OC)cc1 10.6%
O=C(N/N=C\c1ccc(-c2ccc(Cl)c(Cl)c2)o1)C(=O)N1CCCC1 8.47%
COc1ccc(/C=C(\NC(=O)c2ccc(OCC(C)C)cc2)C(=O)OCc2ccco2)cc1 11.7%
COc1cccc(NC(=S)NC(=O)c2c(Cl)c(C)nn2C)c1 8.92%
Cc1ccc(NC(=O)COc2ccc(-n3ccnc3)cc2)cc1Cl 19.6%
O=C(CSCc1ccc(Br)cc1)Nc1ccc(S(=O)(=O)N2CCCCCC2)cc1 19.5%
O=C(NCc1ccccc1)C1=C[C@@H](c2ccc(C(F)(F)F)cc2)C[C@@H](OCc2ccc(CO)cc2)O1 12.2%
Cc1cccc(N2C(=O)C3C(c4ccccc4)OC4(C(=O)c5ccccc5C4=O)C3C2=O)c1 (configuration not stated) 10.5%
C=CCc1ccccc1OCC(=O)N/N=C/c1ccccc1OCC 12.4%
COCCN(CC(=O)Nc1ccccc1C)S(=O)(=O)c1ccc(S(=O)(=O)N2CCCC2)cc1 9.62%
